The values that follow come from PubChem BioAssay (EPA / NIEHS).

Read-out in assay [1]: Thrombomodulin, THBD (gene 7056)
Put plainly: BSK_CASM3C_Thrombomodulin: BioMAP Diversity Plus: CASM3C Assay for Thrombomodulin Biomarker Activity (AID 2283051).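 Note: thrombomodulin protein level measured by ELISA 24 h after dosing.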 The following applies: primary human coronary artery smooth muscle cells; actives raise or lower the signal.

Read-out in assay [2]: Tissue Factor, F3 (gene 2152)
Put plainly: BSK_CASM3C_TissueFactor: BioMAP Diversity Plus: CASM3C Assay for Tissue Factor Biomarker Activity (AID 2283052).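 Note: cell surface tissue factor protein level read by ELISA.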 The following applies: primary human coronary artery smooth muscle cells; actives raise or lower the signal.

Read-out in assay [3]: Interferon-gamma inducible Protein 10 (IP10), CXCL10 (gene 3627)
The experiment in a line: BSK_hDFCGF_IP10: BioMAP Diversity Plus: hDFCGF Assay for Interferon-gamma inducible Protein 10 (IP10) Biomarker Activity (AID 2283053). The following applies: primary human foreskin fibroblasts; actives raise or lower the signal. An outline of the steps: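 Primary foreskin fibroblasts, human; 24 h compound exposure; IP-10 by ELISA; bidirectional fit vs DMSO.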

Read-out in assay [4]: Urokinase-type plasminogen activator receptor (uPAR), PLAUR (gene 5329)
Put plainly: BSK_CASM3C_uPAR: BioMAP Diversity Plus: CASM3C Assay for Urokinase-type plasminogen activator receptor (uPAR) Biomarker Activity (AID 2283054).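 Note: cell-surface uPAR protein level quantified by ELISA.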 The settings on record: primary human coronary artery smooth muscle cells; actives raise or lower the signal.

Read-out in assay [5]: Vascular cell adhesion molecule 1 (VCAM1), VCAM1 (gene 7412)
The experiment in a line: BSK_CASM3C_VCAM1: BioMAP Diversity Plus: CASM3C Assay for Vascular cell adhesion molecule 1 (VCAM1) Biomarker Activity (AID 2283055).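 Note: VCAM-1 protein level quantified by ELISA on the cells.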 The settings on record: primary human coronary artery smooth muscle cells; actives raise or lower the signal.

Read-out in assay [6]: Epidermal growth factor receptor (EGFR), EGFR (gene 1956)
The experiment in a line: BSK_hDFCGF_EGFR: BioMAP Diversity Plus: hDFCGF Assay for Epidermal growth factor receptor (EGFR) Biomarker Activity (AID 2283057). The settings on record: primary human foreskin fibroblasts; actives raise or lower the signal. An outline of the steps:
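hDFCGF system, primary human foreskin fibroblasts; compound 24 h; EGFR measured by ELISA; DMSO = negative control/baseline; bidirectional fitting.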

Read-out in assay [7]: Interleukin-8 (IL8), CXCL8 (gene 3576)
The experiment in a line: BSK_hDFCGF_IL8: BioMAP Diversity Plus: hDFCGF Assay for Interleukin-8 (IL8) Biomarker Activity (AID 2283058). The settings on record: primary human foreskin fibroblasts; actives raise or lower the signal. The essentials:
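IL-8 levels from compound-treated primary human fibroblasts were read by ELISA at 24 h, with DMSO serving as baseline for bidirectional fitting.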

A short description of assay [8]: BSK_hDFCGF_Proliferation: Cell Proliferation Assessment in the BioMAP Diversity Plus: hDFCGF Assay (AID 2283059).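 Note: curves fitted for both rise and fall of signal versus DMSO baseline.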 The settings on record: primary human foreskin fibroblasts. An outline of the steps:
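Sub-confluent human foreskin fibroblast cultures receive test chemical […]. Relative cell number is quantified by sulforhodamine B staining (0.1%, after 10% TCA fixation) at 560 nm, with bidirectional fitting referenced to DMSO.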

Read-out in assay [9]: Collagen III, COL3A1 (gene 1281)
Put plainly: BSK_hDFCGF_CollagenIII: BioMAP Diversity Plus: hDFCGF Assay for Collagen III Biomarker Activity (AID 2283056). The following applies: primary human foreskin fibroblasts; actives raise or lower the signal. The essentials: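 Cells: human foreskin fibroblasts, primary. Dosing followed by 24 h incubation, then ELISA for collagen III. Both increases and decreases scored relative to DMSO.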

Read-out in assay [10]: Macrophage colony-stimulating factor (MCSF), CSF1 (gene 1435)
The experiment in a line: BSK_hDFCGF_MCSF: BioMAP Diversity Plus: hDFCGF Assay for Macrophage colony-stimulating factor (MCSF) Biomarker Activity (AID 2283060). The settings on record: primary human foreskin fibroblasts; actives raise or lower the signal. An outline of the steps:
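M-CSF levels, determined by ELISA, are taken at 24 h after dosing human skin fibroblasts. Responses in either direction are fitted with DMSO serving as the baseline.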

“And” between values parts separate entries of the source, which are not always exact repeats. Equal values may be shown once. Some structures have more than one record in an assay (separate samples or runs), and their calls can disagree. The source made the active and inactive calls. Rule for the calls: active = hit-call score of the fitted dose curve at least 0.9, where 1 is the maximum; inactive = score below 0.9.

Turning to `O=C(O)c1cn(C2CC2)c2cc(N3CCNCC3)c(F)cc2c1=O`, the outcome in assay [1], in assay [2], in assay [3], in [4], in assay [5] and in [6] was inactive. The result in assay [7] and in assay [8] was inactive.
Usually AC50 stands for the concentration giving half of the maximal activity seen. Consider `C=CCOC(=O)CCC1CCCCC1`, for which the outcome in [1], in assay [2], in [3], in assay [4], in assay [5] and in assay [9] was inactive. Further, the outcome in assay [6], in assay [7] and in assay [10] was inactive. In addition, in assay [8], the AC50 was 30.8 µM (active) and 37.8 µM (active).
With `O=C=NC1CCC(CC2CCC(N=C=O)CC2)CC1` (stereo not given), the outcome in assay [1], in assay [2], in assay [3], in [4], in [5] and in [9] was inactive. Further, the outcome in [6] and in assay [7] was inactive. Also, the AC50 in [8] is 28.5 µM (active); in assay [10], 4.84 µM (active).
As for `OC[C@H]1O[C@H](O[C@]2(CCl)O[C@H](CCl)[C@@H](O)[C@@H]2O)[C@H](O)[C@@H](O)[C@H]1Cl`, the result in assay [1], in [2], in assay [3], in assay [4], in assay [5] and in assay [9] was inactive. The outcome in assay [6], in assay [7], in [8] and in assay [10] was inactive.
In the case of `COC(=O)c1ccc(C)cc1`, the result in [1], in assay [2], in assay [3], in assay [4], in assay [5] and in assay [9] was inactive. Further, the outcome in assay [6], in assay [7], in assay [8] and in assay [10] was inactive.
Take `CC(=O)[C@H]1CC[C@H]2[C@@H]3CC=C4C[C@@H](O)CC[C@]4(C)[C@H]3CC[C@]12C`: the result in [1], in [2], in assay [3], in assay [4], in assay [5] and in [6] was inactive. Also, the outcome in [7], in [8] and in assay [10] was inactive. In addition, the AC50 in [5] is 9.48 µM (active).
With `CC(=O)Nc1ccccc1O`, the result in assay [1], in assay [2], in assay [3], in assay [5], in assay [9] and in [6] was inactive. The result in [7], in assay [8] and in [10] was inactive. For the same molecule, the AC50 in assay [4] is 0.124 µM (active).
Consider `CC1CCC(C(C)CS)CC1S` (stereo not given), for which the AC50 in assay [1] is 29.1 µM (active); in assay [3] it was 4.25 µM (active); in assay [4], 20 µM (active); in [5], 28.8 µM (active); in [9] it was 4.29 µM (active); in assay [7], 28 µM (active). Also, the AC50 in assay [8] was 4.84 µM (active); in assay [10] it was 6.95 µM (active). For the same molecule, the result in assay [2] and in [6] was inactive.
For the molecule `CC(=O)O[C@]1(C(C)=O)CC[C@H]2[C@@H]3C[C@H](C)C4=CC(=O)CC[C@]4(C)[C@H]3CC[C@@]21C`, the outcome in assay [1], in assay [2], in [3], in [4], in [5] and in assay [9] was inactive. Further, the outcome in [6], in assay [7] and in assay [10] was inactive. Moreover, in assay [8], the AC50 was 0.0802 µM (active).
In the case of `C=C(C)C(=O)O[C@H]1C[C@@H]2CC[C@@]1(C)C2(C)C`, in assay [1], the result was inactive. Besides, the AC50 was 9.73 µM (active) in assay [2]; 35.2 µM (active) in assay [3]; 9.04 µM (active) in [4]; 12.1 µM (active) in assay [5]; 20 µM (active) in [9]; 29.4 µM (active) in assay [6]. Also, the AC50 is 35.3 µM (active) in assay [7], 13.1 µM (active) in [8] and 28.4 µM (active) in [10].
For the molecule `Nc1cc([N+](=O)[O-])ccc1O`, the half-maximal activity concentration (AC50) was 20 µM (active) in [1]; 20 µM (active) and 10.8 µM (active) in assay [8]. In addition, the outcome in [1], in assay [2], in [3], in assay [4], in assay [5] and in assay [6] was inactive. Moreover, the result in assay [7] and in [10] was inactive.
For the molecule `BrC1CCC(Br)C(Br)CCC(Br)C(Br)CCC1Br` (stereo not given), the result in assay [1], in [2], in [3], in [4], in assay [5] and in assay [6] was inactive. Also, the outcome in assay [7] was inactive. Also, the AC50 was 1.33 µM (active) in [8] and 4.61 µM (active) in [10].
With `C[C@H]1C[C@@H]2[C@H]([C@@H](O)C[C@@]3(C)[C@H]2CC[C@]3(O)C(=O)CO)[C@@]2(C)C=CC(=O)C=C12`, the result in assay [1], in assay [2], in assay [3], in assay [4], in [6] and in assay [7] was inactive. The result in assay [8] and in assay [10] was inactive. Further, the AC50 was 1.2 µM (active) in [4]; 860 nM (active) and 150 nM (active) in [5].
As to `O=C(O)c1ccc([N+](=O)[O-])cc1`, the outcome in assay [1], in [2], in assay [3], in assay [4], in assay [5] and in assay [9] was inactive. Further, the result in [6], in [7], in assay [8] and in assay [10] was inactive.
Turning to `NCCNCCN`, the result in assay [1], in assay [2], in assay [3], in assay [4], in assay [5] and in [6] was inactive. In addition, the result in assay [7], in assay [8] and in [10] was inactive.
For `CC(C)Oc1ccccc1O`, the result in assay [1], in [2], in assay [3], in [4], in [5] and in assay [9] was inactive. Moreover, the result in assay [6], in [7] and in [10] was inactive. Further, in assay [8], the AC50 was 20 µM (active).
`CC(C)c1ccc(C(C)C)cc1`: the result in assay [1], in [3], in assay [9], in [6], in assay [7] and in [10] was inactive. Besides, the AC50 in [2] is 35.5 µM (active); in assay [4], 20 µM (active); in assay [5], 32.6 µM (active); in assay [8], 33.4 µM (active).
For `O=C1CCCCCCCCCCCCCCO1`, the AC50 in assay [1] is 27.8 µM (active); in assay [2], 28.7 µM (active); in assay [4], 31.9 µM (active); in assay [5], 28 µM (active); in [8], 2.99 µM (active); in assay [10], 9.4 µM (active). The result in [3], in assay [6] and in [7] was inactive.
Consider `CC[Si](OC(C)=O)(OC(C)=O)OC(C)=O`, for which the outcome in [1], in assay [2], in [3], in [4], in [5] and in assay [6] was inactive. The result in [7], in assay [8] and in assay [10] was inactive. For the same molecule, the AC50 in assay [8] was 16.1 µM (active).
As for `CCCCC(CC)COCCC#N` (stereo not given), the result in assay [1], in assay [2], in assay [4], in assay [5], in assay [6] and in [7] was inactive. Also, the outcome in [10] was inactive. Besides, the AC50 was 20 µM (active) in assay [3], 24.1 µM (active) in assay [9] and 11.1 µM (active) in assay [8].
